Assay results published in the supplement of paper PMC6411743.
± gives the standard deviation of the averaged measurements. The full data set covers some 6,200 targets. This sample favours those with the largest changes.

Compound: Nc1ncnc2c1ncn2[C@@H]1O[C@H](COP(=O)(O)OP(=O)(O)NP(=O)(O)O)[C@@H](O)[C@H]1O [adenylyl imidodiphosphate]
Test: NP40-soluble protein abundance relative to vehicle (solubility fold change) (ratio); higher = more soluble protein in presence of AMP-PNP
Method in brief: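 Values are fold changes against the detergent-processed vehicle, based on vsn-normalised intensities. Jurkat crude lysate was treated at eight concentrations from 0.1 to 10 mM (10 min at room temperature, then 3 min at 37 °C), solubilised with 0.8% NP40 and benzonase, ultracentrifuged and analysed by TMT-labelled LC-MS/MS over three independent experiments.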

Chain of UniProt Q9H0E3 (Q9H0E3 whole entry, one chain of several): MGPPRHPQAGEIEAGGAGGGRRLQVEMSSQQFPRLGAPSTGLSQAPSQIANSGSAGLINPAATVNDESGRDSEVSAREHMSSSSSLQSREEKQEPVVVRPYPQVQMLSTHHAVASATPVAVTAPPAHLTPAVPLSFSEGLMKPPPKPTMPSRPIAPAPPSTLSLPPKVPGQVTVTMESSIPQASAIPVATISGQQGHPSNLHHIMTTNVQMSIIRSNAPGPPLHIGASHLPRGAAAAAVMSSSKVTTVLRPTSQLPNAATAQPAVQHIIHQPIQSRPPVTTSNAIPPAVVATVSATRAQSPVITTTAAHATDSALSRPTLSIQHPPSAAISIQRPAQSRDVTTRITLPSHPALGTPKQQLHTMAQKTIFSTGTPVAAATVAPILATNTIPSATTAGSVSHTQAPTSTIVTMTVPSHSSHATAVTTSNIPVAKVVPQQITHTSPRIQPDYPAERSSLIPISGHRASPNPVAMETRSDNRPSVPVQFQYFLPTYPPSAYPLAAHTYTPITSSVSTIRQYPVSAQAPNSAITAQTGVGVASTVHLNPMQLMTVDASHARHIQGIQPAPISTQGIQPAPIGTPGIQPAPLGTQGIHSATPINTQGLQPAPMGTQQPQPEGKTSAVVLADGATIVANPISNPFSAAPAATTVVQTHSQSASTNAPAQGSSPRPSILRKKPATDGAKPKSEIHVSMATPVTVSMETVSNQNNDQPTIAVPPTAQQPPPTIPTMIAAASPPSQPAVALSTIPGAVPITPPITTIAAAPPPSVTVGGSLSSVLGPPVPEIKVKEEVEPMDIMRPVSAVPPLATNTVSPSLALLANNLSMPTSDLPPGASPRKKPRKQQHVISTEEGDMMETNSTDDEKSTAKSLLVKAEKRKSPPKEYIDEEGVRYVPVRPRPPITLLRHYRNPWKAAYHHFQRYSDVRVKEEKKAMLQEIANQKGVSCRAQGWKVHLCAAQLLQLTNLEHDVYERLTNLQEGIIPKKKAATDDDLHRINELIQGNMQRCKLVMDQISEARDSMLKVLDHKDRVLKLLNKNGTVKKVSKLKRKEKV
Chain of UniProt Q15269 (Q15269 whole entry, looked up, one chain of several): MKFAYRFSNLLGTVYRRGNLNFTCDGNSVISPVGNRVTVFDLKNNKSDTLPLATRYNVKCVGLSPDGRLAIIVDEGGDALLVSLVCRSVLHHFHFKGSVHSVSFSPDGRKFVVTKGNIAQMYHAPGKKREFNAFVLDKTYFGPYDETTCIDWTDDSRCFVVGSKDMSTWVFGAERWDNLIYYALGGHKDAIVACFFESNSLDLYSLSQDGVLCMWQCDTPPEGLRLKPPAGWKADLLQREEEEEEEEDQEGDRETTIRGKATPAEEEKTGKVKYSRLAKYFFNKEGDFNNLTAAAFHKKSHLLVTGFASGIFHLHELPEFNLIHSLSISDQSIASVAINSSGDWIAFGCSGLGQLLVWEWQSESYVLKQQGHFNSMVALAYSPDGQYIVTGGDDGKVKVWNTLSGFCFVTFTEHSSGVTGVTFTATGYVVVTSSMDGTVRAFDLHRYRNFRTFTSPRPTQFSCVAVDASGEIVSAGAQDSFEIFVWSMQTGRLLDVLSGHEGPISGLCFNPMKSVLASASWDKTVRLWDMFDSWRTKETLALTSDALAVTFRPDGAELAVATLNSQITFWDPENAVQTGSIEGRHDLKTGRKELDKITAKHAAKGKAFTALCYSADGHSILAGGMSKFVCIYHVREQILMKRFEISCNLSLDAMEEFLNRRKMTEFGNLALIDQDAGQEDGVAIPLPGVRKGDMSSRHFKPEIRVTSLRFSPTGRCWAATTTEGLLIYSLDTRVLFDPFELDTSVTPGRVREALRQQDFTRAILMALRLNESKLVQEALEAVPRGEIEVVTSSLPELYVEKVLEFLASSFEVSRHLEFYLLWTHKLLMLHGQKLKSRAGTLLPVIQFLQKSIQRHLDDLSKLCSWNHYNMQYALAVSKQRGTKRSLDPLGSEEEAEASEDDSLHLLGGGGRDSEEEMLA
Chain of UniProt Q99933 (Q99933 whole entry, one chain of several): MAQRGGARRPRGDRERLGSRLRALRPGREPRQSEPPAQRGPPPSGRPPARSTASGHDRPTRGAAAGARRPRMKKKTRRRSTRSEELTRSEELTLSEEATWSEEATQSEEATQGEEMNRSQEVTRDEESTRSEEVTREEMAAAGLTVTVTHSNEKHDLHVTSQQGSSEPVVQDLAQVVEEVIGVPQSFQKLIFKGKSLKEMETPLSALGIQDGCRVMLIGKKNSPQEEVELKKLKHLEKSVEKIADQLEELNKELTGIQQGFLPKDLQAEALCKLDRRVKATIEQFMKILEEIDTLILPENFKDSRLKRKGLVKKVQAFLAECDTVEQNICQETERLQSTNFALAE
Chain of UniProt O15400 (O15400 whole entry): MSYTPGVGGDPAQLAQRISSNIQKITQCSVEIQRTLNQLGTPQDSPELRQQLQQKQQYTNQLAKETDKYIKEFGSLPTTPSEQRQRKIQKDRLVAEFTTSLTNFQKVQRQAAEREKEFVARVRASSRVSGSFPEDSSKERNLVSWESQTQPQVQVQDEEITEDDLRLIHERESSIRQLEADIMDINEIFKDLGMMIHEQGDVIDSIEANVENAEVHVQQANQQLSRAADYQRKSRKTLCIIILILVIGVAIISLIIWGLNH
Chain of UniProt Q92800 (Q92800 whole entry, one chain of several): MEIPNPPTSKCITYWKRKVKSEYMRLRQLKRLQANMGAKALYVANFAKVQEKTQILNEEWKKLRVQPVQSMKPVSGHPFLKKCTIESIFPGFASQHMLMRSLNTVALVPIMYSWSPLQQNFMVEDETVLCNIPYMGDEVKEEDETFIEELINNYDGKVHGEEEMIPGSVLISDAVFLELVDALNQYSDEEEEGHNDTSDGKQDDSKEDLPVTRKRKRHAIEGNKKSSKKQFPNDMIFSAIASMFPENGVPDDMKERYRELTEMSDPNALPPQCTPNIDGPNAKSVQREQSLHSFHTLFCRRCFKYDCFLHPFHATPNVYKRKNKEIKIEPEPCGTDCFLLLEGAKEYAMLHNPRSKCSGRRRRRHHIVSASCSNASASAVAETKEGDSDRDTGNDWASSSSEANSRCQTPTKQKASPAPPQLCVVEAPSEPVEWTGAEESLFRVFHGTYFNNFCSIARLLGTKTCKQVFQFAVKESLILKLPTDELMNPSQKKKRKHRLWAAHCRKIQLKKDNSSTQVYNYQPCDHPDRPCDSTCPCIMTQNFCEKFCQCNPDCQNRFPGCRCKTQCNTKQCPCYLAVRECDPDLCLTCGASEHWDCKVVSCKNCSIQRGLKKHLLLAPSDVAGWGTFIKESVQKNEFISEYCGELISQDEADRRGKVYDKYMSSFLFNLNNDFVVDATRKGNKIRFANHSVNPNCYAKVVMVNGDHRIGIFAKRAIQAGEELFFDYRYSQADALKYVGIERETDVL
Chain of UniProt Q8TBC5 (Q8TBC5 whole entry, one chain of several): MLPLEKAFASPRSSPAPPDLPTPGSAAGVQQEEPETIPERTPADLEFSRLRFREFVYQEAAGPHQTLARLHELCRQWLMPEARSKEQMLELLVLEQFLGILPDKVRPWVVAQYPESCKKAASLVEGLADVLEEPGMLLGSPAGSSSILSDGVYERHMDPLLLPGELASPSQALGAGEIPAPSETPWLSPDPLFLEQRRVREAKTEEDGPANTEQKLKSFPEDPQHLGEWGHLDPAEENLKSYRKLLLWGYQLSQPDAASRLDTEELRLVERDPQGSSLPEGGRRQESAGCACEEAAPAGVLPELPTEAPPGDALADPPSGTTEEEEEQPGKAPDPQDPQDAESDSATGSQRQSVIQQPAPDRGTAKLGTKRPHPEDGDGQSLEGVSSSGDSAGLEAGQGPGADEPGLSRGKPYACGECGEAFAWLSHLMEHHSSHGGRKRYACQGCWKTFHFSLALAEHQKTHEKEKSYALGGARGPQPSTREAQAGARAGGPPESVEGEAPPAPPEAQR
Chain of UniProt A6NDU8 (A6NDU8 whole entry): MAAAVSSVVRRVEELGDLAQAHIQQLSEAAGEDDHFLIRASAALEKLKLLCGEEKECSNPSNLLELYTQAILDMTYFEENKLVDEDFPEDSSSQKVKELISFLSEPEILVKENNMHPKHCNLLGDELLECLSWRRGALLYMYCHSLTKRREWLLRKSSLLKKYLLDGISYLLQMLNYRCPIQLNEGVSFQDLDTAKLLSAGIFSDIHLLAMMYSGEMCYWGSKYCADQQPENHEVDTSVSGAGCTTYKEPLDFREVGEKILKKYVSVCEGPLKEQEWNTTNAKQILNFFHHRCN
Chain of UniProt Q13620 (Q13620 whole entry, one chain of several): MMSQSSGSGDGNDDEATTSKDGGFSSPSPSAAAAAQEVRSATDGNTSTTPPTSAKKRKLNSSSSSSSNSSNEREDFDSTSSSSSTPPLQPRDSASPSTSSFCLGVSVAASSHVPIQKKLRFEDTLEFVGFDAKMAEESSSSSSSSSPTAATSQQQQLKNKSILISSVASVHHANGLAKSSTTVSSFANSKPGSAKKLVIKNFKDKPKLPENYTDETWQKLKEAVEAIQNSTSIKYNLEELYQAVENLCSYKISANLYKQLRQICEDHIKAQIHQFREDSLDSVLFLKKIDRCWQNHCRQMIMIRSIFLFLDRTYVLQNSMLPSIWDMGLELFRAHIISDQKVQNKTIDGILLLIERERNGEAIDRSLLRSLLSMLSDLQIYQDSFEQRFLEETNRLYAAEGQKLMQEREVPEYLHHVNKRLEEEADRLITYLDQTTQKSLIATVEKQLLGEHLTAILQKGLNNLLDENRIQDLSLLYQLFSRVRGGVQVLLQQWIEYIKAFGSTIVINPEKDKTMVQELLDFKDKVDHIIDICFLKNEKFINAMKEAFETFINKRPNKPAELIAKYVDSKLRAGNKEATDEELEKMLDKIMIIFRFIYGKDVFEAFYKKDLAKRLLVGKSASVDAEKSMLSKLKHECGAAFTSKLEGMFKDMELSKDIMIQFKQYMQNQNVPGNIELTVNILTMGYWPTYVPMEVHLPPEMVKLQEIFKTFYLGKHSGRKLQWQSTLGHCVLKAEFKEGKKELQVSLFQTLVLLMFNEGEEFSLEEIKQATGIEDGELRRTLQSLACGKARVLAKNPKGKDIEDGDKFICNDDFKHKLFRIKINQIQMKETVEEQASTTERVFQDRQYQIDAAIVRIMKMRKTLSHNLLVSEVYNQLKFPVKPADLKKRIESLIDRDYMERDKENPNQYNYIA

Target	NP40-soluble protein abundance (concentration: 1mM)	NP40-soluble protein abundance (concentration: 2mM)	NP40-soluble protein abundance (concentration: 4mM)	NP40-soluble protein abundance (concentration: 6mM)	NP40-soluble protein abundance (concentration: 8mM)	NP40-soluble protein abundance (concentration: 10mM)
A0A0C4DG78|M0R3C6|Q8TBC5|Q8TBC5-2|Q8TBC5-3|Q8TBC5-4 (UniProt Q8TBC5)	1 ± 0.012	1.02 ± 0.03	0.984 ± 0.028	1.016 ± 0.003	1.002 ± 0.0089	1.02 ± 0.011
K4DI93|Q13620-1 (UniProt Q13620)	0.991 ± 0.011	0.936 ± 0.05	0.9972 ± 0.0076	0.992 ± 0.028	1 ± 0.017	0.995 ± 0.024
A0A0B4J2E5|Q15269 (UniProt Q15269)	1.05 ± 0.019	1.04 ± 0.098	1.23 ± 0.043	1.38 ± 0.036	1.56 ± 0.074	1.52 ± 0.095
H7BXF5|Q9H0E3-3 (UniProt Q9H0E3)	1.05 ± 0.041	1.09 ± 0.035	1.02 ± 0.03	1.03 ± 0.039	0.993 ± 0.016	1.05 ± 0.057
UniProt O14646|O14646-2	1.07 ± 0.052	1.15 ± 0.023	1.23 ± 0.077	1.33 ± 0.14	1.41 ± 0.11	1.49 ± 0.15
A0A0A0MSY9|Q92800|Q92800-2|Q92800-3|Q92800-4|Q92800-5 (UniProt Q92800)	0.978 ± 0.017	0.97 ± 0.022	0.9794 ± 0.0047	0.994 ± 0.016	0.999 ± 0.019	1.001 ± 0.0058
A0A0A6YYH1|H0YLI7|P59780|Q7Z6K5-2 (UniProt Q7Z6K5+P59780+H0YLI7)	1 ± 0.04	1.01 ± 0.011	0.9742 ± 0.0072	0.974 ± 0.028	0.965 ± 0.032	0.968 ± 0.017
J3QTA2|Q99933|Q99933-3|Q99933-4 (UniProt Q99933)	1.01 ± 0.028	1.029 ± 0.0083	0.992 ± 0.012	0.99 ± 0.03	0.965 ± 0.038	0.993 ± 0.021
J3QRS9|O43670|O43670-2|O43670-4|X6R4W8 (UniProt O43670)	1.09 ± 0.073	1.09 ± 0.087	1.15 ± 0.074	1.25 ± 0.065	1.29 ± 0.062	1.34 ± 0.1
UniProt O15400|O15400-2	1.01 ± 0.059	1.04 ± 0.1	0.993 ± 0.06	0.992 ± 0.035	0.976 ± 0.039	0.957 ± 0.038
C5orf51 (UniProt A6NDU8)	1.04 ± 0.014	1.03 ± 0.025	1.01 ± 0.025	0.9735 ± 0.0065	0.953 ± 0.017	0.95 ± 0.05
UniProt O60508|Q5SRN1	1.03 ± 0.018	1.07 ± 0.029	1.06 ± 0.026	1.09 ± 0.059	1.08 ± 0.044	1.13 ± 0.056
